# Screening results deposited in PubChem by Broad Institute.
# aSyn 5UTR act = Activators via SNCA 5'UTR binding, MLPCN. alpha-synuclein 5'UTR reporter, activators screen. activity score, % (tested at 7.5 µM), hits read low. 7.1% of 300,000 active. AID 1814, 2009; in the data active means activity score below about -60%
# Hits are given with their value; 0 = inactive. Only a sample is shown.
SMILES,aSyn 5UTR act
C=CCOc1ccc(/C=C/C(C)=N\O)cc1,-109.8
Cc1c(C(=O)OCC(=O)N2C(C)CCCC2C)oc2ccccc12 (configuration not stated),-118
O=C(OCC(F)(F)F)c1cccc(COc2ccc3ccccc3c2)c1,0
COc1ccc(NC2=C3CC(C)CC=C3N(c3ccc(OC)cc3)C2=O)cc1 (configuration not stated),-84.1
N/C(=N\OC(=O)c1cc([N+](=O)[O-])ccc1Cl)c1ccccn1,-82
O=C(NCCc1ccccc1)c1cnc2n(c1=O)CCS2,-80
COc1ccccc1N1CCN(/N=C/c2cc(Br)ccc2F)CC1,-93
C/C(=N\NC(=O)c1c[nH]c2ccccc12)c1ccccn1,0
O=C(CCNc1cc(Cl)cc(Cl)c1)c1cccs1,-94
CC(C)c1nc2oc3ccccc3c(=O)c2c(=O)n1-c1ccccc1,-325
COc1cc(/C=C2\C=CC(=O)O2)cc(OC)c1,-65
Cc1cc(C2=NNC(=Nc3ccccc3)SC2)c(C)n1C,-80
O=C(c1ccco1)N1CCn2c1nc1ccccc12,-123.9
S=C(NCCc1ccccc1)Nc1ccc(Br)cc1,-126.4
CC(=O)N1CC(=O)N=C1SCC(=O)Nc1nc(C)c(-c2ccccc2)s1,-79
CCOc1ccc(-c2ccc(/C=C3/C(=N)N4C=CSC4=NC3=O)o2)c([N+](=O)[O-])c1,-72
Cc1cccnc1NC(=O)Nc1cccc(Cl)c1,-185.9
Cc1cc(C)nc(/N=C(\N)Nc2ccc(F)c([N+](=O)[O-])c2)n1,-124
CC(C)(C)n1cnc2cc(NC(=O)c3cccs3)ccc21,-134
CSc1ccc(CNc2ccccn2)cc1,-100
COC(=O)C1CCN(C(=O)/C=C/c2ccccc2)CC1,-135
CC(C)Cc1cc(C(=O)Nc2ccc3c(c2)OCO3)no1,-184
Cc1ccc2nc(-c3ccc(NC(=O)CN4CCN(c5ccccn5)CC4)cc3)sc2c1,-146
O=c1[nH]c2ccccc2nc1-c1ccc(Cl)cc1,-72
CC(=C/c1ccco1)/C=N/N1CCN(c2ccccc2)CC1,-175
SMILES,aSyn 5UTR act
CN(C1=C(N2CCOCC2)C(=O)c2ccccc2C1=O)c1ccccc1,0
Cc1cccc(C(=O)NCCc2ccccc2)c1,-112
CCCCCc1nc2c(C#N)c(-c3ccc(Cl)cc3)ccn2n1,-64.6
O=C(CN1CCCCC1)Nc1nc(-c2ccc(F)c(F)c2)cs1,-99
Cc1cc(=O)oc2cc(NC(=O)c3c(Cl)cnn3C)ccc12,-76.1
Nc1sc(-c2ccccc2)n[n+]1Cc1cccc2cccnc12,0
Cc1ccc(NC(=O)c2ccnc(C(C)(C)C)c2)cc1,-127
Cc1cc(C)nc(Nc2n[nH]c(COc3ccccc3)n2)n1,-110
O=C(/C=C/c1ccc([N+](=O)[O-])cc1)/C=C/c1ccco1,-215
COc1ccc(CC(=O)c2ccc(OC3OC(CO)C(O)C(O)C3O)cc2O)cc1 (configuration not stated),-69
CSc1ncccc1C(=O)OCC(=O)c1cc(C)n(CC2CCCO2)c1C (configuration not stated),-69
Brc1ccc(CSc2nnc(-c3ccco3)o2)cc1,-78.0
O=c1ccc2ccc(OCc3ccccc3)cc2o1,-80
CN(C)/C=N/c1ncc(C(=O)c2ccc(Cl)cc2)s1,-72
COc1cccc(C(=O)N/N=C/C(Br)=C/c2ccccc2)c1,-135.5
CCn1nnc(NC(=O)c2sc3ccccc3c2Cl)n1,-82.5
Cc1cccc(Nc2nc(-c3ccc(F)c(C)c3)cs2)n1,-249
Cc1cccc(N2CSC3=C(C#N)C(c4ccc(C)o4)CC(=O)N3C2)c1 (configuration not stated),-86
COC(=O)/C(C#N)=C/c1c[nH]c2ccccc12,-96
O=C(Nc1ccc2nc(-c3cccs3)[nH]c2c1)c1ccco1,-183
CC(NC(=O)CCc1nnc(-c2ccc(-c3ccccc3)cc2)o1)c1nccs1 (configuration not stated),0
COC(=O)C1CCN(C(=O)/C=C/c2ccc3c(c2)OCO3)CC1,-66
O=c1[nH]nc(Cc2ccc3ccccc3n2)c2ccccc12,-71
CCc1nonc1NC(=O)c1oc2cc(C)c(C)cc2c1C,-127
Fc1ccccc1/C=N/Nc1ncnc2nc[nH]c12,-62
SMILES,aSyn 5UTR act
O=C(CSc1nccn1-c1ncc(C(F)(F)F)cc1Cl)c1ccc(Cl)cc1,-127
CN(C)c1ccc(C(=O)NCC2CCCO2)cc1 (configuration not stated),-107
CC(c1ccon1)N(C)Cc1cn[nH]c1-c1ccc(-c2ccccc2)cc1 (configuration not stated),-135
CCc1sc(C(=O)Nc2cccnc2)cc1Br,-110.5
Cc1cccc(-n2c(=S)[nH]c3c(oc4ccccc43)c2=O)c1,-88
CCc1nn2cc(-c3ccccc3)nc2s1,0
N#C/C(=C\c1ccc(N2CCOCC2)o1)c1ccccc1,-223
COc1cc(/C=N/NC(=O)c2cc(-c3cccn3C)n[nH]2)cc(OC)c1OC,-71
C[n+]1cc[nH]c1SCC(=O)c1ccccc1,-72
Fc1ccccc1NC(=S)N1CCC(c2ccccc2)C1 (configuration not stated),-111
Cc1cccc2sc(NNC(=O)c3ccc(S(=O)(=O)N4CCCC(C)C4)cc3)nc12 (configuration not stated),0
Cc1ccc2nc(-c3ccc(NC(=O)CN4C(=O)c5ccccc5C4=O)cc3)sc2c1,-200
Cc1cc(C)nc(NC(=O)c2c(F)c(F)c(F)c(C(=O)Nc3cc(C)cc(C)n3)c2F)c1,-70
COC(=O)C1C(=O)C=C(Nc2ccc(F)cc2F)CC1c1ccccc1 (configuration not stated),-114
NNc1nc2c(-c3cccc(C(F)(F)F)c3)nnn2c2ccccc12,-71
COc1cc(-c2noc(C)c2C#Cc2ccc(N)cc2)cc(OC)c1OC,0
Cc1ccccc1N=C1Nc2ccccc2CS1,-134
COc1ccc(-c2nnc(SCC(=O)N3CCOCC3)o2)cc1,-105.4
Cc1occc1C(=O)N/N=C/c1cccs1,-82
Cc1cc(NC(=O)CSc2nc3c(cc2C#N)CCCC3)no1,-74
O=C(/C=C/c1ccc(OCc2ccccc2)c(OCc2ccccc2)c1)c1cccnc1,-62
O=C1C(=O)c2ccc(-c3ccccc3)cc2-c2ccccc21,0
Cc1cc(C)cc(C(=O)Nc2ccc(N3CCCC3)cc2)c1,-120
COc1ccc(-c2nn(-c3ccccc3)cc2C(=O)NC(=S)NNC(=O)c2ccncc2)cc1,0
CC(C)(C)N(Cc1ccccc1)C(=O)CN1C(=O)c2ccccc2C1=O,-97
SMILES,aSyn 5UTR act
CCCCCC(=O)N/N=C(\C)c1ccccn1,0
O=[N+]([O-])c1cc(/C=N\Nc2nc(-c3ccccc3)cs2)ccc1O,-67
COc1nc(-c2ccccc2)ccc1-c1noc(-c2cccs2)n1,-198
Nc1ccc2nc(SCC(=O)N3CCOCC3)sc2c1,-71
O=C(COc1ccccc1Cl)Nc1cccnc1,-128
CCS(=O)(=O)N1CCCC(c2nc(-c3cccc(OC)c3)no2)C1 (configuration not stated),-102.3
CCOC(=O)C(CC(=O)c1ccccc1)CC(=O)c1ccccc1,-105
CC(=O)Nc1ccc(-c2cc(N)n(-c3ccccc3)n2)cc1,-162.1
CCCCN=C1NN=C(c2cc3ccccc3o2)CS1,-106
CCC(C)NC(=O)c1cc2cc3ccc(OC)cc3nc2s1 (configuration not stated),-131
Fc1ccc(Cn2ccc(-c3cnc(-c4ccccc4)s3)n2)cc1,-140
CCCNC(=O)c1ccccc1NC(=O)c1ccc2c(c1)NC(=O)C(C)S2 (configuration not stated),-96
O=C(CSc1nc2ccccc2[nH]1)N1CCCCC1,-136
CCOC(=O)c1ccc(NC(=S)Nc2ccc(C)cc2)cc1,-145
